{
  "source": "the supplement of paper PMC9023506",
  "note": "Where a name gives a salt, the structure may show the parent alone.",
  "data": [
    {"test_system": "Danio rerio larvae (5 dpf)", "experiment": "optomotor response to green moving lines, difference vs DMSO (percentage points (treated minus DMSO)); higher = more of the behaviour than the DMSO vehicle control", "conditions": "10 µM; exposure time: 3 h pre-incubation + 3 h imaging", "protocol": "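5-dpf wild-type zebrafish larvae were imaged in 96-well plates. They were treated with 190 Tocris FDA-approved drugs at 10 µM (1 µl/ml DMSO) for 3 h before and 3 h during imaging at 28.5 °C, 48 larvae per drug. Automated image analysis gave % time moving and optomotor responses. Values are drug group mean minus DMSO vehicle mean (n=844), in percentage points, for 10 behaviours.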", "values": [
      {"compound": "OCCOCCN1CCN(C2=Nc3ccccc3Sc3ccccc32)CC1", "note": "[Quetiapine hemifumarate]", "optomotor response to green moving lines": 10.3},
      {"compound": "COc1cc2nccc(Oc3ccc(NC(=O)C4(C(=O)Nc5ccc(F)cc5)CC4)cc3)c2cc1OC", "optomotor response to green moving lines": 9.65},
      {"compound": "CC(c1cc2ccccc2s1)N(O)C(N)=O", "note": "(stereo not given) [Zileuton]", "optomotor response to green moving lines": -11.3},
      {"compound": "O=C(c1ccc(OCCN2CCCCC2)cc1)c1c(-c2ccc(O)cc2)sc2cc(O)ccc12", "note": "[Raloxifene hydrochloride]", "optomotor response to green moving lines": -7.74},
      {"compound": "CN(C)CCC[C@@]1(c2ccc(F)cc2)OCc2cc(C#N)ccc21", "note": "[Escitalopram oxalate]", "optomotor response to green moving lines": 1.9},
      {"compound": "Nc1nc(F)nc2c1ncn2[C@@H]1O[C@H](CO)[C@@H](O)[C@@H]1O", "note": "[Fludarabine]", "optomotor response to green moving lines": 1.3},
      {"compound": "OC(CNCC(O)C1CCc2cc(F)ccc2O1)C1CCc2cc(F)ccc2O1", "note": "(stereo not given) [Nebivolol hydrochloride]", "optomotor response to green moving lines": -4.67},
      {"compound": "CC1(C)O[C@@H]2[C@@H](CO[C@@]3(COS(N)(=O)=O)OC(C)(C)O[C@@H]23)O1", "note": "[Topiramate]", "optomotor response to green moving lines": -1.84},
      {"compound": "CC(=O)O[C@]1(C(C)=O)CC[C@H]2[C@@H]3C=C(C)C4=CC(=O)CC[C@]4(C)[C@H]3CC[C@@]21C", "note": "[Megestrol Acetate]", "optomotor response to green moving lines": -2.03},
      {"compound": "N#Cc1ccc2[nH]cc(CCCCN3CCN(c4ccc5oc(C(N)=O)cc5c4)CC3)c2c1", "note": "[Vilazodone hydrochloride]", "optomotor response to green moving lines": -30.3},
      {"compound": "Brc1c(NC2=NCCN2)ccc2nccnc12", "optomotor response to green moving lines": 10.3},
      {"compound": "CCCCCOC(=O)Nc1nc(=O)n([C@@H]2O[C@H](C)[C@@H](O)[C@H]2O)cc1F", "note": "[Capecitabine]", "optomotor response to green moving lines": 1.46},
      {"compound": "CCCCNc1cc(C(=O)O)cc(S(N)(=O)=O)c1Oc1ccccc1", "note": "[Bumetanide]", "optomotor response to green moving lines": 5.17},
      {"compound": "CCN(Cc1ccncc1)C(=O)C(CO)c1ccccc1", "note": "(stereo not given) [Tropicamide]", "optomotor response to green moving lines": -4.16},
      {"compound": "C=CC(=O)N1CCC[C@@H](n2nc(-c3ccc(Oc4ccccc4)cc3)c3c(N)ncnc32)C1", "note": "[Ibrutinib]", "optomotor response to green moving lines": -2.12},
      {"compound": "CN1CCN2c3ncccc3Cc3ccccc3C2C1", "note": "(stereo not given) [Mirtazapine]", "optomotor response to green moving lines": -1.59},
      {"compound": "CCCc1nc2c(C)cc(-c3nc4ccccc4n3C)cc2n1Cc1ccc(-c2ccccc2C(=O)O)cc1", "note": "[Telmisartan]", "optomotor response to green moving lines": -3.99},
      {"compound": "CCC(=O)O[C@]1(C(=O)SCF)[C@H](C)C[C@H]2[C@@H]3C[C@H](F)C4=CC(=O)C=C[C@]4(C)[C@@]3(F)[C@@H](O)C[C@@]21C", "note": "[Fluticasone propionate]", "optomotor response to green moving lines": 2.35},
      {"compound": "CC(C)(C(=O)O)c1ccc(C(O)CCCN2CCC(C(O)(c3ccccc3)c3ccccc3)CC2)cc1", "note": "(stereo not given) [Fexofenadine hydrochloride]", "optomotor response to green moving lines": 3.69},
      {"compound": "CCCCC(=O)N(Cc1ccc(-c2ccccc2-c2nnn[nH]2)cc1)[C@H](C(=O)O)C(C)C", "note": "[Valsartan]", "optomotor response to green moving lines": 4.22},
      {"compound": "CCOC(=O)[C@H](CCc1ccccc1)N[C@H]1CCc2ccccc2N(CC(=O)O)C1=O", "note": "[Benazepril hydrochloride]", "optomotor response to green moving lines": 11.6},
      {"compound": "Cc1ccc(N(CC2=NCCN2)c2cccc(O)c2)cc1", "note": "[Phentolamine Mesylate]", "optomotor response to green moving lines": 5.31},
      {"compound": "CC(C)COCC(CN(Cc1ccccc1)c1ccccc1)N1CCCC1", "note": "(stereo not given) [Bepridil hydrochloride]", "optomotor response to green moving lines": -2.16},
      {"compound": "CCCCCCCN(CC)CCCC(O)c1ccc(NS(C)(=O)=O)cc1", "note": "(stereo not given) [Ibutilide hemifumarate]", "optomotor response to green moving lines": 4.88},
      {"compound": "CC(C)CN(C[C@@H](O)[C@H](Cc1ccccc1)NC(=O)O[C@H]1CO[C@H]2OCC[C@H]21)S(=O)(=O)c1ccc(N)cc1", "note": "[Darunavir]", "optomotor response to green moving lines": 1.64},
      {"compound": "O=C1CCc2cc(OCCCCc3nnnn3C3CCCCC3)ccc2N1", "note": "[Cilostazol]", "optomotor response to green moving lines": 3.44},
      {"compound": "CCOC(=O)C1=C(COCCN)NC(C)=C(C(=O)OC)C1c1ccccc1Cl", "note": "(stereo not given) [Amlodipine besylate]", "optomotor response to green moving lines": -4.86},
      {"compound": "CCN(CC)CCNC(=O)c1c(C)[nH]c(/C=C2\\C(=O)Nc3ccc(F)cc32)c1C", "note": "[Sunitinib malate]", "optomotor response to green moving lines": -7.59},
      {"compound": "OCCN1C[C@H](O)[C@@H](O)[C@H](O)[C@H]1CO", "note": "[Miglitol]", "optomotor response to green moving lines": 2.58},
      {"compound": "Nc1ncn([C@@H]2O[C@H](CO)[C@@H](O)[C@H]2O)c(=O)n1", "note": "[5-Azacytidine]", "optomotor response to green moving lines": 1.33},
      {"compound": "C#CCN[C@@H]1CCc2ccccc21", "note": "[Rasagiline mesylate]", "optomotor response to green moving lines": -10.1},
      {"compound": "CCOc1nc2cccc(C(=O)O)c2n1Cc1ccc(-c2ccccc2-c2nnn[nH]2)cc1", "note": "[Candesartan]", "optomotor response to green moving lines": 0.689},
      {"compound": "COCCCOc1cc(C[C@@H](C[C@H](N)[C@@H](O)C[C@H](C(=O)NCC(C)(C)C(N)=O)C(C)C)C(C)C)ccc1OC", "note": "[Aliskiren hemifumarate]", "optomotor response to green moving lines": -4.53},
      {"compound": "C#C[C@]1(O)CC[C@H]2[C@@H]3CCC4=CC(=O)CC[C@@H]4[C@H]3CC[C@@]21CC", "note": "[Levonorgestrel]", "optomotor response to green moving lines": 5.26},
      {"compound": "NS(=O)(=O)c1cc2c(cc1Cl)NC(C1CC3C=CC1C3)NS2(=O)=O", "note": "(stereo not given) [Cyclothiazide]", "optomotor response to green moving lines": 0.907},
      {"compound": "Cc1ccc(-c2cc(C(F)(F)F)nn2-c2ccc(S(N)(=O)=O)cc2)cc1", "note": "[Celecoxib]", "optomotor response to green moving lines": 0.469},
      {"compound": "CC(C)N(CCCCOCC(=O)NS(C)(=O)=O)c1cnc(-c2ccccc2)c(-c2ccccc2)n1", "note": "[Selexipag]", "optomotor response to green moving lines": -4.69},
      {"compound": "CO[C@H]1/C=C/O[C@@]2(C)Oc3c(C)c(O)c4c(O)c(c5c(nc6cc(C)ccn65)c4c3C2=O)NC(=O)/C(C)=C\\C=C\\[C@H](C)[C@H](O)[C@@H](C)[C@@H](O)[C@@H](C)[C@H](OC(C)=O)[C@@H]1C", "note": "[Rifaximin]", "optomotor response to green moving lines": 0.563},
      {"compound": "Nc1nc2c(ncn2COCCO)c(=O)[nH]1", "note": "[Acyclovir]", "optomotor response to green moving lines": 0.472},
      {"compound": "Cc1cc(C2CCCCC2)n(O)c(=O)c1", "note": "[Ciclopirox]", "optomotor response to green moving lines": -5.97}
    ]}
  ]
}
